Compounds with a hit are over-represented: about 0.84% of the library has one in this group of screens.
NR2F2 inh – blocks human COUP-TFII nuclear receptor. P24468. HEK293T NGFI-A luciferase reporter, luminescence. inhibition, % at 8.6 µM. actives 0.7% (n = 370,000). AID 686940;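 active = inhibition above a per-plate cutoff, mean inhibition of test wells between control levels plus 3 SD, cut at about 38% in these data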;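 note: cells cotransfected with COUP-TFII expression vector driving the NGFI-A reporter; 0% = median of COUP-TF2 test wells and 100% = reporter-only cells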
Target sequence (P24468 whole entry, looked up): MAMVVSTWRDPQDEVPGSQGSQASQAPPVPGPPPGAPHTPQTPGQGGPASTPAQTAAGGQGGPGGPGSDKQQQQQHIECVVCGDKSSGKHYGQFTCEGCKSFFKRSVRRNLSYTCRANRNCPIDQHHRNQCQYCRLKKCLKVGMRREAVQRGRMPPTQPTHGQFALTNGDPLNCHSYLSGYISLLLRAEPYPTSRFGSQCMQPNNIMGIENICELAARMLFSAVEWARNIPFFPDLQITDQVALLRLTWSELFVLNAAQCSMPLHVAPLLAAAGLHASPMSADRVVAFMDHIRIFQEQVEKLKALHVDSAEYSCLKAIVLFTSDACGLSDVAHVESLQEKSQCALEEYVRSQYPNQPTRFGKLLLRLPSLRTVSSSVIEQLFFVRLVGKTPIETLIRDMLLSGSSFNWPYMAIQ
NR5A2 inv ag – inverse agonists of human LRH-1 (NR5A2); O00482; HEK293T StAR-luciferase reporter, LRH-1 transfected, 24 h; inhibition, % at 3.6 µM; actives 0.13% (n = 360,000);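 active = inhibition above the mean inhibition of all tested compounds plus 3 SD, cut at about 73% in these data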;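 note: 0% = DMSO wells and 100% = reporter-only cells lacking LRH-1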
SRC3 inh – inhibitors of human steroid receptor coactivator 3 (SRC3); AID 588352; Q9Y6Q9; HEK293 GAL4-SRC3 luciferase reporter, luminescence; actives 0.17% (n = 360,000); inhibition, % at 3.6 µM;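 active = inhibition above a per-campaign cutoff, the mean of all compounds plus 3 SD, cut at about 60% in these data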;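 note: 0% = DMSO-treated cells and 100% = gossypol-treated cells at 36 µM; higher means less SRC3-driven luciferase light from the GAL4 reporter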
NCOA2 inhibitor – inhibits human steroid receptor coactivator 2; actives 0.17% (n = 370,000); AID 651957; HEK293 GAL4-SRC2 luciferase reporter, luminescence; inhibition, % at 9 µM;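 active = inhibition above the mean inhibition of all tested compounds plus 3 SD, set per campaign, cut at about 52% in these data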;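 note: 0% = DMSO treated cells and 100% = cells given Gossypol at 36 µM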
NCOA1 inh – human NCOA1 inhibition. HEK293 GAL4-SRC1 luciferase reporter, luminescence. inhibition, % at 3.6 µM. Q15788. actives 0.12% (n = 360,000);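 active = inhibition above the campaign mean plus 3 SD, with each screening campaign given its own cutoff, cut at about 60% in these data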;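 note: 0% = DMSO treated cells and 100% = gossypol at 36 µM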
* = called active by the depositor.

Results for Cc1ccc(-c2nc(CSCC(=O)N3CCN(c4ccccn4)CC3)c(C)o2)cc1 ?
NR2F2 inh: 47.2*; NR5A2 inv ag: 32.5; SRC3 inh: -1.5; NCOA2 inhibitor: 2.7; NCOA1 inh: -5.5

Results for COc1cccc(N2C(=O)CC(NNC(=O)c3cccs3)C2=O)c1 (centres undefined) ?
NR2F2 inh: 13.1; NR5A2 inv ag: -24.7; SRC3 inh: 2.1; NCOA2 inhibitor: 99.8*; NCOA1 inh: -4.8

Results for CCCn1c(N)c(CC)c(=O)[nH]c1=O ?
NR2F2 inh: -8.2; NR5A2 inv ag: 1.7; SRC3 inh: -20.7; NCOA2 inhibitor: -26.8; NCOA1 inh: 15.8

How did COc1ccc(-c2csc3ncnc(NCCO)c23)cc1 do in these assays?
NR2F2 inh: 27.8; NR5A2 inv ag: 11.7; SRC3 inh: 54.3; NCOA2 inhibitor: 58.6*; NCOA1 inh: 54.1

What do the screens show for `Clc1ccc(SCNc2ccccc2Cl)cc1`?
NR2F2 inh: 38.8*; NR5A2 inv ag: 14.7; SRC3 inh: -3.5; NCOA2 inhibitor: 4.6; NCOA1 inh: -48.6

How did O=C(Nc1ccc([N+](=O)[O-])cc1)c1ccc(Cn2cc([N+](=O)[O-])cn2)cc1 do in these assays?
NR2F2 inh: -0.1; NR5A2 inv ag: 78.3*; SRC3 inh: 48.3; NCOA2 inhibitor: -26.2; NCOA1 inh: 54.2

Results for C#Cc1ccc([C@@H]2C=C(C(=O)N3CCN(Cc4ccccc4)CC3)O[C@H](OCCCCO)C2)cc1 ?
NR5A2 inv ag: 89.3*; SRC3 inh: 54.8; NCOA1 inh: 59.9

How did CC(=NNc1nc2ccccc2o1)c1cc2ccccc2cn1 do in these assays?
NR2F2 inh: 13.9; NR5A2 inv ag: -35.8; SRC3 inh: 69.6*; NCOA2 inhibitor: 10.5; NCOA1 inh: 65.0*

How did O=C(NC1CCCC1)c1cc(COc2ccc3ncccc3c2)on1 do in these assays?
NR5A2 inv ag: 35.7; SRC3 inh: 37.2; NCOA1 inh: 23.6

How did Cc1cc(C(=O)CSc2nnnn2-c2ccc(O)cc2)c(C)n1Cc1ccc2c(c1)OCO2 do in these assays?
NR2F2 inh: -2.1; NR5A2 inv ag: 21.8; SRC3 inh: -6.2; NCOA2 inhibitor: -0.2; NCOA1 inh: -11.1

How did CCn1c(SCC(=O)Nc2nc(-c3ccc(C)cc3)cs2)nnc1-c1ccccc1O do in these assays?
NR2F2 inh: 47.5*; NR5A2 inv ag: 7.6; SRC3 inh: 3.2; NCOA2 inhibitor: 5.2; NCOA1 inh: -7.6

What do the screens show for `CCCCNC(=O)NS(=O)(=O)c1ccc(NC(=O)CSc2ncnc3scc(-c4ccc(C)cc4)c23)cc1`?
NR2F2 inh: -13.9; NCOA2 inhibitor: 0.8

Results for CC(=O)Nc1ccc(N/C(N)=N/c2nc(C)cc(C)n2)cc1 ?
NR2F2 inh: -7.3; NR5A2 inv ag: 23.6; SRC3 inh: 14.9; NCOA2 inhibitor: -3.1; NCOA1 inh: -10.9

Results for C=CCn1c(C)cc(C2=NNC(=NC(C)(C)C)SC2)c1C ?
NR2F2 inh: 58.2*; NR5A2 inv ag: 21.5; SRC3 inh: 57.9; NCOA2 inhibitor: 38.8; NCOA1 inh: 46.8

What do the screens show for `Cc1[nH]cnc1C(=O)N/N=C/c1ccc([N+](=O)[O-])s1`?
NR2F2 inh: -16.6; NR5A2 inv ag: 14.8; SRC3 inh: -55.1; NCOA2 inhibitor: -8.1; NCOA1 inh: -24.4

What do the screens show for `COc1ccc(N=C2Sc3ccccc3[C@@H]3C[C@H]4[C@H](CON4C)CN23)c(OC)c1`?
NR2F2 inh: -35.0; NCOA2 inhibitor: -2.2

Results for O=C(Nc1ccc(Cl)c(S(=O)(=O)N2CCOCC2)c1)c1ccc(OCC2CCCO2)cc1 (centres undefined) ?
NR5A2 inv ag: 65.5; SRC3 inh: 73.3*; NCOA1 inh: 38.2

What do the screens show for `COc1ccc(C(=O)NCCN(C)C)c2nc3ccccc3cc12`?
NR2F2 inh: -84.5; NR5A2 inv ag: 60.4; SRC3 inh: -69.1; NCOA2 inhibitor: -320.6; NCOA1 inh: 58.5

How did CN1CCN(c2ncnc3scc(-c4ccccc4Cl)c23)CC1 do in these assays?
NR2F2 inh: 24.0; NR5A2 inv ag: 34.8; SRC3 inh: 62.7*; NCOA2 inhibitor: 31.4; NCOA1 inh: 44.7

How did COc1ccc(-c2csc3ncnc(Nc4ccc(O)cc4)c23)cc1 do in these assays?
NR2F2 inh: -20.3; NR5A2 inv ag: -6.9; SRC3 inh: 13.1; NCOA2 inhibitor: 9.9; NCOA1 inh: -3.6

Results for Nc1[nH]c(C(=O)c2ccccc2)c(-c2ccc(Cl)cc2F)c1C(=O)NCCc1c[nH]c2ccccc12 ?
NR2F2 inh: 14.0; NCOA2 inhibitor: -23.9

What do the screens show for `O=C(Cc1c(Cl)cccc1Cl)Nc1ccncc1Cl`?
NR2F2 inh: 6.4; NR5A2 inv ag: 24.0; SRC3 inh: 13.7; NCOA2 inhibitor: 2.4; NCOA1 inh: 12.5

How did O=C(NCCOc1ccc(F)cc1)C1CCC(=O)N(Cc2ccc(Cl)cc2)C1 (centres undefined) do in these assays?
NR2F2 inh: -14.0; NR5A2 inv ag: -9.1; SRC3 inh: -7.3; NCOA2 inhibitor: -33.8; NCOA1 inh: -21.7

What do the screens show for `CCC(C)N(CC(=O)Nc1cccc(C)c1C)C(=O)CCl` (centres undefined)?
NR5A2 inv ag: 42.4; SRC3 inh: 61.9*; NCOA1 inh: 61.6*

Results for COc1ccc(-n2c(C)c(C(C)=O)c3cc(OC(C)=O)ccc32)cc1 ?
NR2F2 inh: 26.6; NR5A2 inv ag: 30.5; SRC3 inh: 59.0; NCOA2 inhibitor: 32.3; NCOA1 inh: 62.1*

How did O=[N+]([O-])c1cccc(-c2nc3ccccc3s/c2=N/O)c1 do in these assays?
NR2F2 inh: 11.3; NR5A2 inv ag: -11.7; SRC3 inh: -21.4; NCOA2 inhibitor: -25.4; NCOA1 inh: 20.7

What do the screens show for `COc1ccc(C(=O)c2c(C(F)(F)F)oc3c2C(=O)c2ccccc2C3=O)cc1OC`?
NR2F2 inh: 43.1*; NR5A2 inv ag: 2.4; SRC3 inh: 32.2; NCOA2 inhibitor: 13.4; NCOA1 inh: 9.3

What do the screens show for `CC(C)(C)NC(=O)COC(=O)c1snc(C(=O)NC2CCCCC2)c1N`?
NR2F2 inh: 66.8*; NR5A2 inv ag: 29.6; SRC3 inh: 15.5; NCOA2 inhibitor: 35.7; NCOA1 inh: 16.8

Results for CCN=C1NC(c2ccc(F)cc2)C(C(=O)OC)=C(C)N1Cc1ccccc1C(F)(F)F (centres undefined) ?
NR2F2 inh: 10.4; NCOA2 inhibitor: 1.6

What do the screens show for `Cc1ccc(NC(=O)C2CCN(S(=O)(=O)c3ccc4c(c3)NC(=O)C(C)S4)CC2)cc1C` (centres undefined)?
NR2F2 inh: 22.2; NR5A2 inv ag: -11.2; SRC3 inh: 20.8; NCOA2 inhibitor: 26.0; NCOA1 inh: 6.4

How did C[C@H]1CN(C(=O)OC(C)(C)C)CCN1c1ccc(N2CCS(=O)(=O)CC2)c(C#N)c1 do in these assays?
NR2F2 inh: 3.9; NCOA2 inhibitor: 16.1

How did COc1cccc(/C=N/Nc2ncnc3c2ncn3Cc2ccccc2)c1O do in these assays?
NR2F2 inh: -12.4; NR5A2 inv ag: 91.5*; SRC3 inh: 66.9*; NCOA2 inhibitor: 21.9; NCOA1 inh: 53.3

What do the screens show for `Cn1c(=O)oc2ccc(S(=O)(=O)Nc3ccc(Cl)cc3[N+](=O)[O-])cc21`?
NR2F2 inh: 16.2; NCOA2 inhibitor: -8.4

What do the screens show for `Cc1c(C)c2cccnc2c2ncccc12`?
NR5A2 inv ag: 86.7*; SRC3 inh: 54.2; NCOA1 inh: 42.4

Screening results deposited in PubChem BioAssay by The Scripps Research Institute Molecular Screening Center.
